Screening data (PubChem)
Hits are enriched below; roughly 3.7% of the tested compounds scored in any of these assays.
BoNT A protease = inhibitors of Botulinum neurotoxin A light chain protease; multiplex microsphere protease substrate cleavage, flow cytometry; inhibition, % at 10 µM; hit rate 0.17% among 360,000; AID 588499
Bead autofluor = counter-screen for toxin protease inhibitors: compound fluorescence. compound autofluorescence counterscreen, microsphere flow cytometry; active compounds read high. fluorescence intensity (concentration not given with the values). hit rate 3.1% among 360,000; in the data active = fluorescence intensity above about 16000; inconclusive = no clear call, values can overlap the other calls
Anthrax LF inh2 = inhibitors of Bacillus anthracis lethal factor protease | inhibition, % at 10 µM | hit rate 0.12% among 360,000 | P15917 | multiplex microsphere protease cleavage assay, LF
Target sequence (P15917 whole entry, looked up): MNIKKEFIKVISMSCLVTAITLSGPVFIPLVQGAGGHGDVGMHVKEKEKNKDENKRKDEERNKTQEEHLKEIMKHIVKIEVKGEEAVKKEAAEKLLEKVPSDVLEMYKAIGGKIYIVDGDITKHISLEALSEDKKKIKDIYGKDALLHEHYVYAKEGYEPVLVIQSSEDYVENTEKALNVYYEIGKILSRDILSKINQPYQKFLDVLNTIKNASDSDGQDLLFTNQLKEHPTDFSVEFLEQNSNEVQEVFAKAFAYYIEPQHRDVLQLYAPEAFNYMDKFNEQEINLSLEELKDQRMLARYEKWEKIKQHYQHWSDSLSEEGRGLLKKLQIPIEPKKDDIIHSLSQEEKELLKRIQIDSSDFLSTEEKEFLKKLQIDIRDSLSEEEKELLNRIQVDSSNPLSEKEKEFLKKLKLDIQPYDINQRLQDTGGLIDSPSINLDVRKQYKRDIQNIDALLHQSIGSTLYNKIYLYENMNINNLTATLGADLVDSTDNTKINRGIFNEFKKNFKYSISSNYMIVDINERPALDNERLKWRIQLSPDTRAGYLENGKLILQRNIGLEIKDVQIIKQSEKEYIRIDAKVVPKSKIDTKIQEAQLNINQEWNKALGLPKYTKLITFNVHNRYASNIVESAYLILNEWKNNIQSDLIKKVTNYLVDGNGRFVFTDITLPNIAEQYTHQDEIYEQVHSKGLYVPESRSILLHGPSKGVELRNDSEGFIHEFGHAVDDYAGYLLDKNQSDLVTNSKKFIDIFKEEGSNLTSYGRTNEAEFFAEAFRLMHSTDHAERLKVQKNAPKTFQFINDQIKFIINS
BJeLR lethal = BJeLR cell viability loss; hit rate 0.17% among 300,000; inhibition, % (no concentration beside the values); BJeLR (HRASV12) viability, CellTiter-Glo ATP luminescence, 48 h; in the data active = inhibition above about 50%; inconclusive = no clear call, values can overlap the other calls
BoNT F protease = BoNT F light chain protease inhibition; Multiplex microsphere protease cleavage assay, flow cytometry; inhibition, % at 10 µM; hit rate 0.22% among 360,000; in the data active = inhibition above about 35%, passing the limit was not always enough; inconclusive = no clear call, values can overlap the other calls
Vc quorum ag = quorum light induction in luxS cqsA deficient V. cholerae | V. cholerae BH1578 lux reporter, luminescence, 6 h | activation, % at 18.7 µM | hit rate 0.16% among 350,000 | AID 588436; in the data active = activation mostly above about 9.7%, no sharp cut-off; inconclusive = no clear call, values can overlap the other calls; inactive = mostly below about 3.7%
Hits are given with their value; n = inactive; u = inconclusive; x = not tested or not shown. Cut-off read from the data, not from the text of the source, unless noted: active = inhibition above about 30%; inconclusive = no clear call, values can overlap the other calls; inactive = below that.

SMILES | BoNT A protease | Bead autofluor | Anthrax LF inh2 | BJeLR lethal | BoNT F protease | Vc quorum ag
C[C@@H]1O[C@@H](O[C@H]2C[C@@H](O)[C@]3(CO)[C@H]4[C@H](O)C[C@]5(C)[C@@H](C6COC(=O)C6)CC[C@]5(O)[C@@H]4CC[C@]3(O)C2)[C@H](O)[C@H](O)[C@H]1O (stereo not given in full) | n | n | n | 71.5 | n | n
CCOC(=O)c1cnc(-n2nc(C)cc2C)nc1N1CC(C)OC(C)C1 (stereo not given) | n | 21874 | n | n | n | n
CCCn1ncc(OC)c(Cl)c1=O | n | 21990 | n | n | n | n
COC(=O)c1ccc2c(=O)[nH]c(COC(=O)c3cccc(S(=O)(=O)N4CCOCC4)c3)nc2c1 | n | n | n | n | n | n
COCCNc1nc(Oc2cncc(Cl)c2)c2sccc2n1 | n | n | n | x | n | n
COc1ccccc1S(=O)(=O)N(C)C[C@@H]1OCc2cn(nn2)CCCC(=O)N([C@@H](C)CO)C[C@H]1C | n | n | n | x | n | n
O=c1oc(-c2cccs2)nc2c1cnn2-c1ccccc1 | u | 16820 | n | n | n | n
CC(OC(=O)[C@@H](NS(=O)(=O)c1ccccc1)C(C)C)C(=O)c1c(N)n(C)c(=O)n(C)c1=O (stereo not given in full) | n | n | n | x | n | n
Cc1cc(C)cc(NS(=O)(=O)c2ccc(-c3cnc(C4CC4)o3)cc2)c1 | n | n | n | 58 | n | n
O=C(Nc1cccc2ccccc12)c1csc([C@@H]2O[C@H](CO)[C@H](O)[C@H](O)[C@H]2O)n1 | n | n | n | x | n | n
CN(C(=O)Nc1ccc(Cl)cc1)c1c2c(nn1C)CCCC2 | u | 23809 | n | n | n | n
Cc1ccc(N2CC(C(=O)Nc3ccccc3C(=O)NC3CCCCC3)CC2=O)cc1C (stereo not given) | u | 22887 | n | n | n | n
CCN(CC)CCNc1ccc(CO)c2oc3ccccc3c(=O)c12 | n | n | n | x | n | n
COc1ccc(-c2cc(-c3ccccc3)nc(-c3ccc4c(c3)NC(=O)CO4)c2)cc1 | u | 19614 | n | n | n | n
OC(C#CCN1CCCCC1)c1ccccc1 (stereo not given) | n | n | n | n | n | n
COc1cc(OC)c(C2CC(=O)N3CN(C)CSC3=C2C#N)cc1OC (stereo not given) | n | n | n | n | n | n
O=c1cnnc(SCCc2ccccc2)[nH]1 | n | 23384 | n | n | n | n
Cc1ccc(NS(=O)(=O)c2ccc(C(=O)NCC(c3ccco3)N(C)C)cc2)cc1 (stereo not given) | n | n | n | n | n | n
O=C(Nc1nccs1)c1cn2ccccc2n1 | n | n | n | n | n | n
CCOC(=O)c1c(C)n(Cc2ccccc2)c2ccc(O)cc12 | n | n | n | n | n | n
Cc1ccccc1-c1nc(CN2CCC(C(=O)NCc3cccnc3)CC2)c(C)o1 | u | 22517 | n | n | n | n
CC(C)CNc1ncnc2c1ncn2[C@H]1CN(Cc2ccc3c(c2)OCO3)C[C@@H](CO)O1 | n | n | n | x | n | n
Cc1cc(Br)c2nc(-c3ccccc3)c(Cc3cccc(Cl)c3)n2c1 | n | n | n | x | n | x
CCOC(=O)Cn1c(=O)oc2cc(S(=O)(=O)N(C)Cc3ccccc3)ccc21 | n | n | n | n | n | n
O=C(CNCc1ccncc1)Nc1cc(S(=O)(=O)N2CCCCC2)ccc1Cl | n | 20589 | n | n | n | n
SMILES | BoNT A protease | Bead autofluor | Anthrax LF inh2 | BJeLR lethal | BoNT F protease | Vc quorum ag
CCOc1cc(S(=O)(=O)NCc2ccccc2)c(OCC)cc1-n1cnnn1 | u | 21889 | n | n | n | n
CCCn1c(NC(=O)c2cccc(S(=O)(=O)N3CCCC3)c2)nc2ccccc21 | n | 16663 | n | n | n | n
O=C(NC1CCCCC1)n1c(=O)oc2ccc(Cl)cc21 | n | 23566 | n | n | n | n
CN(C)/C=C(/C(=O)c1ccc(Cl)cc1)S(=O)(=O)c1ccc(Cl)cc1 | n | 16355 | n | n | n | n
CC1(C(=O)Nc2ccc(Cl)cc2)Cc2c(-c3cccc(C(F)(F)F)c3)ccnc2O1 (stereo not given) | n | n | n | x | n | n
Cn1c(=O)c2c(nc(CN3CCN(C(=O)c4ccco4)CC3)n2Cc2cccc(Cl)c2)n(C)c1=O | n | 22343 | n | n | n | n
O=C1CC(Nc2ccc(N3CCOCC3)cc2)C(=O)N1Cc1ccccc1 (stereo not given) | n | 22615 | n | n | n | n
NC(CCc1ccccc1)c1csc(Nc2nncc3ccccc23)n1 (stereo not given) | n | n | n | x | n | n
COc1ccc(NC(C)=O)cc1NC(=O)CSc1nnc(-c2ccncc2)n1C | u | 21036 | n | n | n | n
CSc1nc2[nH]c(=O)[nH]c2c(=O)[nH]1 | n | n | n | x | n | n
Cc1ccc(S(=O)(=O)N2CCN(S(C)(=O)=O)C2)cc1 | n | n | n | n | n | n
O=C(c1ccccc1F)c1cn(CC(=O)N2CCCCC2)c2ccccc12 | n | 24432 | n | n | n | n
CCCNC(=O)C1(C)CCN(C(=O)c2c(F)ccc(C)c2F)C1 (stereo not given) | n | n | n | x | n | n
Cn1ncc(Br)c1C(=O)Nc1c(F)c(F)cc(F)c1F | u | 21682 | n | n | n | n
C=CCOC(=O)C1=C(C)NC(=S)NC1/C=C/c1ccccc1 (stereo not given) | n | 18190 | n | n | n | n
c1ccc2sc(-c3ccc4c(c3)OCO4)nc2c1 | n | 21120 | n | x | n | n
Cc1ccc(Oc2nsnc2N2CCOCC2)cc1 | n | 20142 | n | n | n | n
CCC12CSc3nc(Cl)ccc3N1C(=O)C(=O)N2C (stereo not given) | n | n | u | n | 39.8 | n
CC1(C)NC(=O)N(CC(O)COc2ccc(-c3ccccc3)cc2)C1=O (stereo not given) | n | n | n | n | n | n
CCc1nc(SCc2cc(Cl)ccc2OC)n[nH]1 | n | 17236 | n | n | n | n
CCc1nc(SCC(=O)N2CCN(c3ccccc3)CC2)c2oc3ccccc3c2n1 | n | 17485 | n | n | n | n
CNc1cncc(-c2ccc(OC)cc2OC)n1 | n | n | n | x | n | n
Nc1c(N(CCCO)C(=O)CCCN2C(=O)c3cccc4cccc(c34)C2=O)c(=O)[nH]c(=O)n1Cc1ccccc1 | n | n | n | x | n | n
CC(C)c1ccc(-c2nnn(Cc3nc4ccccc4s3)n2)cc1 | n | 16755 | n | n | n | n
COc1ccccc1C(=O)NC(=S)/C=C1/N(C)c2ccccc2C1(C)C | 49 | n | n | n | n | n
Cc1nc(C(=O)Nc2ccc(Cl)cc2Cl)nn1-c1cc(OC(C)C)c(Cl)cc1Cl | n | n | n | n | n | n
